Data on six molecules can be found in PubChem BioAssay (NCATS).

Structures are written as SMILES. Unmarked numbers belong to inactive results. Records with an inconclusive call do not appear. Activity calls are given as the source filed them. Unless noted, calls follow the shape of the dose curve; as a rule, active = well fitted curve in the direction sought with a large enough effect; inconclusive = small, poorly fitted or top-dose-only effect, or another doubt; inactive = no such curve, though single readings can be large; an effect the other way counts as inactive or inconclusive.

The target of assay [1] is Lysosomal acid glucosylceramidase (Homo sapiens) (UniProt P04062). Kind of assay: Glucocerebrosidase-p2 (AID 348; in the data active = potency below about 10 µM; also: potency is read from the fitted curve at half-maximal effect). Conditions: purified GBA, blue fluorogenic substrate, 40 min. Summed up:
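Compounds titrated from 0.6 nM upwards against 0.2 nM enzyme in pH 5.9 citric acid/KH2PO4, taurocholate, tween-20; blue fluorogenic substrate 80 uM, 40 min room temperature, stopped and read Ex 365/Em 440 for AC50.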

Assay [2] concerns the target Cytochrome P450 1A2 (Homo sapiens) (UniProt P05177). Kind of assay: p450-cyp1a2 (AID 410; calls by dose curve; also: potency is read from the fitted curve at half-maximal effect). Conditions: recombinant CYP1A2, luciferin-ME demethylation, luminescence; series mostly up to 57 µM. Summed up: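 Inhibition was calculated relative to 57 uM furafylline (full inhibition). The reaction used human CYP1A2 at 20nM with Luciferin-ME at its Km, 100uM, driven by an NADPH-regenerating system for 60 min at room temperature.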

Assay [3] is described as follows: Stat Signaling Pathway (AID 446; active = well fitted curve in either direction with a large enough effect, not every such curve was filed as active;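 also: ME-180 cervical cancer cells given 40 pM IL-6 alongside compound; SIE-controlled beta-lactamase reporter measured as 460/530 nm FRET emission ratio; % is scaled to controls: 0 for no effect and ±100 for the full control effect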). Particulars: ME-180 SIE beta-lactamase reporter, IL-6 stimulated, 5 h; at 7.69 µM (top of the series) unless noted. Summed up:
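Screening format detects activators and inhibitors alike: ME-180 SIE-bla cells stimulated at 40 pM IL-6 for 5 hrs with compound, then dual-emission beta-lactamase read at 405 nm excitation.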

Assay [4] concerns the target Glucocorticoid receptor (Homo sapiens) (UniProt P04150). Kind of assay: GR-GFP Redistribution (AID 450;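 active = compounds whose dose series gives a full or clear partial fitted curve of increased nuclear translocation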; also: potency is read from the fitted curve at half-maximal effect). Particulars: U2OS GR-GFP nuclear translocation, laser cytometry, 2 h.
For assay [5] the target is unchanged. Kind of assay: GR-EFC Redistribution (AID 451; calls by dose curve; also: potency is read from the fitted curve at half-maximal effect). Conditions: CHO-K1 GR-EFC translocation, beta-gal luminescence, 2 h. Summed up:
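Translocation of GR-ED fusion to nuclear EA restores b-gal, read by luminescence after 1 h room-temperature detection. Engineered CHO-K1 biosensor cells, 1,000/well, exposed 2 h at 37 C to titrations up to 46 uM final.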

The target of assay [6] is Mitogen-activated protein kinase 10 (Mus musculus) (UniProt Q61831). In words: JNK3 AlphaScreen Assay (AID 530; active = well fitted curve in either direction with a large enough effect, not every such curve was filed as active;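 also: kinase came from lysate of stimulated human HepG2 cells; signal reports phosphorylation of biotinylated GST-cJun 1-79 at Ser73 with 10 µM ATP; % is scaled to controls: 0 for no effect and ±100 for the full control effect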). Particulars: JNK3 lysate, c-Jun phosphorylation; series mostly up to 57.1 µM. Summed up:
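Room-temperature AlphaScreen kinase assay; pre-activated HepG2 lysate as JNK3 source, biotin-GST-cJun(1-79) substrate, 10 uM ATP, compound 15 min preincubation.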
(In general: In Alpha technology, singlet oxygen from a donor bead excites a nearby acceptor bead.)

For assay [7], the target named is 3',5'-cyclic-AMP phosphodiesterase 4B (Homo sapiens) (UniProt Q07343). In words: qHTS Assay for Inhibitors of PDE-IV (AID 607; active = well fitted activation curve with a large enough effect in the main read-out, with a control signal flat, not every such curve was filed as active; also: % of control where 0% means no effect). Particulars: HEK293 ACTOne CNG channel cells, membrane potential fluorescence; series mostly up to 22.9 µM. Summed up: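 The readout is membrane depolarisation from a cAMP-sensing CNG channel, detected with a potential dye at ex 535/em 590. Cells were HEK293-derived (endogenous PDE-IV) at 1000 cells/well, titrated up to 22.9 uM final.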
Chain of 3',5'-cyclic-AMP phosphodiesterase 4B (Homo sapiens) (Q07343 whole entry, looked up): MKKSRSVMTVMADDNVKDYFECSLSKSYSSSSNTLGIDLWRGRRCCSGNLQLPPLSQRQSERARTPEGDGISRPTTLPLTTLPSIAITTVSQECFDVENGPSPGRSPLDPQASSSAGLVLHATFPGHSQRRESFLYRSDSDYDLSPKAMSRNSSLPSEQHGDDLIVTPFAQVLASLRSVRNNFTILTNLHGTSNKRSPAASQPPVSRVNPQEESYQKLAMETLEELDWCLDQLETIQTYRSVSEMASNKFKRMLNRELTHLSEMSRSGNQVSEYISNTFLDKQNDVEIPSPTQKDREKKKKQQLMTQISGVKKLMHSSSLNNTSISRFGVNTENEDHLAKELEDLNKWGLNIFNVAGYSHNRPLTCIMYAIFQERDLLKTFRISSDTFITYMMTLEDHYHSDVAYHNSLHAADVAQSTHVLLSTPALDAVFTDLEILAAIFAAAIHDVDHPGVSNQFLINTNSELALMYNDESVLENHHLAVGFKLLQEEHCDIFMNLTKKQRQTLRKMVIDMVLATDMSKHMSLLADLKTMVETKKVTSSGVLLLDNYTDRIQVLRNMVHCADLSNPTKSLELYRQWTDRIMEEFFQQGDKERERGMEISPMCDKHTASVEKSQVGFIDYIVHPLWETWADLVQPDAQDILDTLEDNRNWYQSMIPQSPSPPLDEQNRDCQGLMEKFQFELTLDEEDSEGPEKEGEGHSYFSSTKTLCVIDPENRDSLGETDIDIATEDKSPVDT
(In qHTS, concentration-response curves come from the screen itself.)

Assay [8] concerns the target Cytochrome P450 3A4 (Homo sapiens) (UniProt P08684). In words: qHTS Assay for Inhibitors and Substrates of Cytochrome P450 3A4 (AID 884). Also: potency is read from the fitted curve at half-maximal effect; nearly all actives have a fitted effect of over 50% in size. Conditions: recombinant CYP3A4, Luciferin-PPXE luminescence; series mostly up to 57.1 µM. Summed up: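 20 nM human CYP3A4 with 25 uM Luciferin-PPXE (at KM) in 200 mM KPO4, preincubated 10 min with compound; NADPH regeneration started a 60 min RT reaction. Luciferin detected by luminescence, normalized to 57 uM ketoconazole as full inhibition.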

Assay [9] shares this target. Kind of assay: qHTS Assay for Activators of Cytochrome P450 3A4 (AID 885). Also: nearly all actives have a fitted effect of over 65% in size. Particulars: recombinant CYP3A4, Luciferin-PPXE luminescence, 60 min; series mostly up to 57.1 µM. Summed up:
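Steps: enzyme/substrate mix dispensed; compound added, 10 min RT; NADPH regeneration solution added, 60 min RT; luciferin detection buffer stops reaction; 20 min later luminescence measured.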

The target in assay [10] is Cytochrome P450 2D6 (Homo sapiens) (UniProt P10635). Kind of assay: qHTS Assay for Inhibitors and Substrates of Cytochrome P450 2D6 (AID 891). Also: potency is read from the fitted curve at half-maximal effect; nearly all actives have a fitted effect of over 60% in size. Particulars: recombinant CYP2D6, luciferin-ME EGE luminescence; series mostly up to 57.1 µM. Summed up: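 Human CYP2D6 (5 nM) with 30 uM Luciferin-ME EGE (at Km) in 100 mM KPO4, compound preincubated 10 min, then NADPH regeneration system for 60 min at room temperature. Luciferin read by luminescence; normalized to 1.43 uM quinidine.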

Assay [11] has as its target Cytochrome P450 2C19 (Homo sapiens) (UniProt P33261). Kind of assay: qHTS Assay for Inhibitors and Substrates of Cytochrome P450 2C19 (AID 899). Also: potency is read from the fitted curve at half-maximal effect; nearly all actives have a fitted effect of over 60% in size. Conditions: recombinant CYP2C19, luciferin-H EGE luminescence; series mostly up to 57.1 µM. Summed up:
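5nM enzyme + 10uM Luciferin-H EGE (=KM), 50mM KPO4; cpd pin-transferred, 10 min 37C; NADPH regen, 60 min 37C; stopped w/ luciferin detection reagent, 20 min; luminescence. Normalized to 57uM ketoconazole (AC100).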

Assay [12] concerns the target Dual specificity protein kinase CLK4 (Homo sapiens) (UniProt Q9HAZ1). Kind of assay: qHTS Assay for Inhibitors of CDC-like Kinase 4 (Kinase-Glo Assay) (AID 1770). Also: nearly all actives have a fitted effect of over 65% in size. Also: potency is read from the fitted curve at half-maximal effect. Particulars: recombinant Clk4, Kinase-Glo ATP depletion luminescence; series mostly up to 66.7 µM. Summed up:
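Inhibition was judged from remaining ATP, measured by Ultra-Glo luciferase bioluminescence after Clk4 (25 nM) had acted on RS peptide at 1 uM ATP for 4.5 hours, room temperature.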

The target is the same in assay [13]. In words: qHTS Assay for Inhibitors of CDC-like Kinase 4 (ADP-Glo Assay) (AID 1771). Also: potency is read from the fitted curve at half-maximal effect; nearly all actives have a fitted effect of over 70% in size. Conditions: recombinant CLK4, ADP-Glo luminescence; series mostly up to 80 µM. Summed up:
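Kinase reaction: Clk4 at 25 nM, RS repeat peptide substrate at 100 uM, ATP at 1 uM, 1 hr, room temperature. Product ADP detected as luciferase signal via ADP-Glo.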

Assay [14] addresses Ubiquitin carboxyl-terminal hydrolase 1 (Homo sapiens) (UniProt O94782). In words: Inhibitors of USP1/UAF1: Pilot qHTS (AID 504865).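 Also: rhodamine fluorescence freed from ubiquitin-rhodamine substrate followed over time; top concentration of the series differs between compounds; % is scaled to controls: 0 for no effect and ±100 for the full control effect; nearly all actives have a fitted effect of over 35% in size.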 Particulars: purified USP1/UAF1, Ub-rhodamine cleavage fluorescence; series mostly up to 54.9 µM. Summed up:
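Kinetic fluorescence assay: 1nM USP1/UAF1, 15 min compound preincubation, then 150nM Ub-Rho; 480/540 nm.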

Assay [15] is described as follows: Primary qHTS for small molecule stabilizers of the endoplasmic reticulum resident proteome: Secreted ER Calcium Modulated Protein (SERCaMP) assay (AID 1508630). Also: % is scaled to controls: 0 for no effect and ±100 for the full control effect. Conditions: SH-SY5Y GLuc-SERCaMP (Gaussia luciferase released on ER calcium loss) secretion, thapsigargin, luminescence; series mostly up to 38.4 µM. Summed up:
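GLuc-SERCaMP-expressing SH-SY5Y cells, pretreated 16 h with compound, are challenged with thapsigargin to empty ER calcium stores; after 4 h, coelenterazine is added directly to the medium and luminescence is imaged.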

Assay [16] can be described thus: AP1 Signaling Pathway (AID 357; active = well fitted curve in either direction with a large enough effect, not every such curve was filed as active;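 also: ME-180 reporter cells stimulated with EGF at its EC50 level; % is scaled to controls: 0 for no effect and ±100 for the full control effect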). Conditions: ME-180 (cervical carcinoma) AP-1-bla reporter, EGF-induced, beta-lactamase ratio, 5 h; at 7.69 µM (top of the series) unless noted. Summed up:
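Modulation of EGF-driven AP-1 transcription was assessed with a beta-lactamase reporter in ME-180 cells. Compound and EC50 EGF were co-incubated 5 hours at 37 °C before 2.5-hour CCF4 loading at room temperature and dual-emission reading.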

The nature of assay [17]: NFAT Signaling Pathway (AID 444; active = well fitted curve in either direction with a large enough effect, not every such curve was filed as active). Conditions: Jurkat NFAT-bla M1, carbachol, beta-lactamase ratio, 5 h; at 7.69 µM (top of the series) unless noted. Summed up:
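Read-out: CCF4 FRET ratio (460 nm/530 nm) after 1 h RT dye loading, used for %activity and AC50 from titration series. Cells: Jurkat NFAT-β-lactamase/M1 line, treated with compound plus 1 uM carbachol for 5 h, 37 °C.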

The target in assay [18] is Dual specificity protein kinase CLK4 (Homo sapiens) (UniProt Q9HAZ1). Kind of assay: qHTS Assay for Inhibitors of CDC-like Kinase 4 (ADP-FP Assay) (AID 1795).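 Also: recombinant human CLK4 phosphorylating RS repeat peptide at 1 µM ATP; % is scaled to controls: 0 for no effect and ±100 for the full control effect; nearly all actives have a fitted effect of over 60% in size.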 Particulars: Transcreener ADP fluorescence polarization; series mostly up to 50 µM. Summed up:
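Inhibition of ADP formation by 6.25 nM Clk4 is measured using 1 uM ATP and 100 uM RS repeat peptide over one hour. Produced ADP displaces a fluorescent tracer from antibody, lowering polarization.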

Chain of Cytochrome P450 1A2 (Homo sapiens) (P05177 whole entry, looked up): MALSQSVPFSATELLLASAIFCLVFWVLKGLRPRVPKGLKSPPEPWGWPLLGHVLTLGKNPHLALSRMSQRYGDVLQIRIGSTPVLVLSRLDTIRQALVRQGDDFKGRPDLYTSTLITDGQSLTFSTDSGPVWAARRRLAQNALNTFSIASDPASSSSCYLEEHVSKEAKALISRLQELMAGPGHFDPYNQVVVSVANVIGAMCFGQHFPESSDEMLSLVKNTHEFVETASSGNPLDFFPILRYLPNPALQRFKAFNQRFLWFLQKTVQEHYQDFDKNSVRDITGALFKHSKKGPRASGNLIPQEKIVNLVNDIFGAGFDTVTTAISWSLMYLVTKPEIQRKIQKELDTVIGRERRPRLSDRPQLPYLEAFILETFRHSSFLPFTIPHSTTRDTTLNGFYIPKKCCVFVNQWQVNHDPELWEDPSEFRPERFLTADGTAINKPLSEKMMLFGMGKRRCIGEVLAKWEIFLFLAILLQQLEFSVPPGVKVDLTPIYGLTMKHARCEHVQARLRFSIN
Chain of Lysosomal acid glucosylceramidase (Homo sapiens) (P04062 whole entry, looked up): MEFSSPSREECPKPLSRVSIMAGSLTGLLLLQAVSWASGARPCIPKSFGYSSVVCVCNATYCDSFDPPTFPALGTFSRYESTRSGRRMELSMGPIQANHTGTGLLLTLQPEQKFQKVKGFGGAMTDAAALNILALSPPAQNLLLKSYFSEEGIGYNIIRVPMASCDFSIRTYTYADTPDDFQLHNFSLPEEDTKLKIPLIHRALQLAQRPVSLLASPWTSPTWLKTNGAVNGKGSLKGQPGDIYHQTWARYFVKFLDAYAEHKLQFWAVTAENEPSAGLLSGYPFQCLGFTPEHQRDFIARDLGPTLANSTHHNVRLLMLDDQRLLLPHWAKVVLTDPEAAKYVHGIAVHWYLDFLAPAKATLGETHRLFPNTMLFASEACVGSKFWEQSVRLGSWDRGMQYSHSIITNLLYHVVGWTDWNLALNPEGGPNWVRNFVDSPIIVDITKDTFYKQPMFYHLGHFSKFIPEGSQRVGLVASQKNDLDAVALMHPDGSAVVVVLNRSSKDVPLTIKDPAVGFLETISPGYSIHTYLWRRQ
Chain of Glucocorticoid receptor (Homo sapiens) (P04150 whole entry, looked up): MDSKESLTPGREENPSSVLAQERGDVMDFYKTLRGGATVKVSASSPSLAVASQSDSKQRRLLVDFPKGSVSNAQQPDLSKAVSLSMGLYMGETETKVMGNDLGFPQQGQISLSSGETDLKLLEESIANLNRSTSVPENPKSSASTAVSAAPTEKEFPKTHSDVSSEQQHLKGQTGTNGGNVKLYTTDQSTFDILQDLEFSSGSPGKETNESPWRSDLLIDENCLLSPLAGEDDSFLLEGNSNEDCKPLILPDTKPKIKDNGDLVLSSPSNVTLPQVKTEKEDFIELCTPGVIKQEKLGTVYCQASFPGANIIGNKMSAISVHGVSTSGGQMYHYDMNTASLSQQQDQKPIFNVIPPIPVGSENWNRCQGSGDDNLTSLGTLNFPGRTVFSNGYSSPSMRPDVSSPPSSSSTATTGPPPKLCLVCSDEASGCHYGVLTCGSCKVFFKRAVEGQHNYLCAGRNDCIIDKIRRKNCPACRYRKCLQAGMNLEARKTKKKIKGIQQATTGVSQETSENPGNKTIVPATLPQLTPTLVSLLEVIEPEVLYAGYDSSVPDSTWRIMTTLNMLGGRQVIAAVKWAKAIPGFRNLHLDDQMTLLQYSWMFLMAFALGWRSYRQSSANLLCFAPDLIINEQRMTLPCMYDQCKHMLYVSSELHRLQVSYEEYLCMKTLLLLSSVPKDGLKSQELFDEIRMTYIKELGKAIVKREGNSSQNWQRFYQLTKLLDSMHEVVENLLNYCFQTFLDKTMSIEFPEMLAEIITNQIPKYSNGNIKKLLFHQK
Chain of Dual specificity protein kinase CLK4 (Homo sapiens) (Q9HAZ1 whole entry, looked up): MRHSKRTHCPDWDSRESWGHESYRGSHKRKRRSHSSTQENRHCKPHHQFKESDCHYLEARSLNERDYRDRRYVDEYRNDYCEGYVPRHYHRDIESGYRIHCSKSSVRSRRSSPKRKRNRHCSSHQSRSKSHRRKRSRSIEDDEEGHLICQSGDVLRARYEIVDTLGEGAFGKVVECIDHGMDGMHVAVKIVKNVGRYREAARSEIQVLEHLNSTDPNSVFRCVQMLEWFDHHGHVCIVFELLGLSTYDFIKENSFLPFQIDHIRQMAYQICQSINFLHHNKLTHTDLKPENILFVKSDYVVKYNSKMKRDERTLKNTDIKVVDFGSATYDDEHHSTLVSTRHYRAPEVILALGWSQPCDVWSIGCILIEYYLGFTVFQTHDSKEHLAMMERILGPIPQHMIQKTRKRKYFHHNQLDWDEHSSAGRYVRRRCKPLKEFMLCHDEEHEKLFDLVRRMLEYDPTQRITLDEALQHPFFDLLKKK
Chain of Ubiquitin carboxyl-terminal hydrolase 1 (Homo sapiens) (O94782 whole entry, looked up): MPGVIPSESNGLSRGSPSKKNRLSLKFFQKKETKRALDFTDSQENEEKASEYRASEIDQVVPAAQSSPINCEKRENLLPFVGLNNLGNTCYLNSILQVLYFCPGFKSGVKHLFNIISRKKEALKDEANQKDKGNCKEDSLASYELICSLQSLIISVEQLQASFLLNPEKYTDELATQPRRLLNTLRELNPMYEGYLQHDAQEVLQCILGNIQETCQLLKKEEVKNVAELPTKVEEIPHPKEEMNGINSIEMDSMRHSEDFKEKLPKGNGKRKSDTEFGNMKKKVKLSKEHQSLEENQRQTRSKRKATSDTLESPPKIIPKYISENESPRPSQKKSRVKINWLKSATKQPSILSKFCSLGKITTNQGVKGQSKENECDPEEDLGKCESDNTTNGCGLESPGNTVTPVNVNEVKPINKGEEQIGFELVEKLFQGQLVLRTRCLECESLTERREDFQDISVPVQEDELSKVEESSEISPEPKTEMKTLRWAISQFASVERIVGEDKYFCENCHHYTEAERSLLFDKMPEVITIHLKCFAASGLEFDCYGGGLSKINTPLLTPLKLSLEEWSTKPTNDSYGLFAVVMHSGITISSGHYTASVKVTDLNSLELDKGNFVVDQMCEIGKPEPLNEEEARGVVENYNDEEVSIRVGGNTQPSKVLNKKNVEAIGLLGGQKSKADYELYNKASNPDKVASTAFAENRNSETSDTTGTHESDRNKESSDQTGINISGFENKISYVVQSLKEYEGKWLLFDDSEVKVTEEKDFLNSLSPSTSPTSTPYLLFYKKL
Chain of Cytochrome P450 3A4 (Homo sapiens) (P08684 whole entry, looked up): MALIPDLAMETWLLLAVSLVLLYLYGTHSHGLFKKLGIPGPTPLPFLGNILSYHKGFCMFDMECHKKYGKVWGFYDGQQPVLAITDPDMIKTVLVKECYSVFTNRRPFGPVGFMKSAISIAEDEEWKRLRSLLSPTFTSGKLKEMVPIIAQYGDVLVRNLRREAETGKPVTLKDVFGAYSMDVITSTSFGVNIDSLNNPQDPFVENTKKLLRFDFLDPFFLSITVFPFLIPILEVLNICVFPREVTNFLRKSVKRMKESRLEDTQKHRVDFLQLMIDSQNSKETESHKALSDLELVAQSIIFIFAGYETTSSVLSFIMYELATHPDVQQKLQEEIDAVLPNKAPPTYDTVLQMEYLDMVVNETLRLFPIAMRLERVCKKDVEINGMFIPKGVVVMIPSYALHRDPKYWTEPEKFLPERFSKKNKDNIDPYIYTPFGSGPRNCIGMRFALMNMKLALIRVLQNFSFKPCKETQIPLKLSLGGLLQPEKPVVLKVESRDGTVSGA
Chain of Cytochrome P450 2C19 (Homo sapiens) (P33261 whole entry, looked up): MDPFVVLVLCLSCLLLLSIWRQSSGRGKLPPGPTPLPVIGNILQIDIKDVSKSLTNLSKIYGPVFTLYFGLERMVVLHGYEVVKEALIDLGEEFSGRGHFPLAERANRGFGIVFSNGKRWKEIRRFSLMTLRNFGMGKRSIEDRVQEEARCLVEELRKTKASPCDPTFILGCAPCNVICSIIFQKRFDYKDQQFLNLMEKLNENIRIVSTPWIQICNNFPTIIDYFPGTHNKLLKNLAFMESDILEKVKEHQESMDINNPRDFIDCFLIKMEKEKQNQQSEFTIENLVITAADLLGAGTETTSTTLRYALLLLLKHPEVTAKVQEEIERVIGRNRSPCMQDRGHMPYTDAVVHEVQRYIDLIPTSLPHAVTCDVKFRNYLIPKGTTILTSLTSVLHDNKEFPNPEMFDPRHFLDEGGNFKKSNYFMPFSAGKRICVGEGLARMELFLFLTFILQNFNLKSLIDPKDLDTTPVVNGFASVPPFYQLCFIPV

For the molecule `CN(C)c1ccc(-c2nc(-n3ccnc3)c3ccccc3n2)cc1`, the Potency in assay [1] was 8.28 µM (active); in assay [2], 0.316 µM (active); in assay [4] it was over 46 µM; in assay [5], over 46 µM; in [8], 0.631 µM (active); in [10], 7.94 µM (active). Moreover, the Potency was 2.51 µM (active) in assay [11], 7.94 µM (active) in assay [12] and 11.2 µM (active) in [13]. For the same molecule, the activity, negative = inhibition in assay [3] was -23.3%. Further, the Potency entry in assay [6], in [7], in [9] and in [14] was “inactive” each time. Also, the outcome in [15] was inactive.

`CCNc1ncc2nc(-c3ccc(OC)cc3)c(=O)n(CCC#N)c2n1`: the Potency in assay [1] is over 11.4 µM; in assay [2] it was 10 µM (active); in assay [4] it was over 9.22 µM; in assay [5] it was over 46 µM. The activity change, negative = inhibition in [16] is -5.2%; in assay [17], -15.6%. The activity, negative = inhibition in assay [3] is -7.35%. Moreover, the Potency entry in assay [6], in assay [7], in [9], in assay [12], in assay [18] and in [14] was “inactive” in each case. The outcome in assay [15] was inactive.

Take `CN(C)C(=O)c1ccc(-c2nccc(NCc3cccs3)n2)cc1`: the values for the Potency in [1], in [2] and in assay [5] were over 11.4 µM, 15.8 µM (active) and over 46 µM, respectively. Moreover, the activity change, negative = inhibition in [16] was -0.866%; in assay [17], 3.58%. Further, in [3], the activity, negative = inhibition is -7.66%. Moreover, the Potency result in assay [6], in assay [7], in [9], in assay [12], in [18] and in [14] was “inactive” throughout. Further, the result in assay [15] was inactive.

In the case of `N#Cc1cccc(-c2nc(NCc3cccs3)c3ccccc3n2)c1`, the Potency in [1] was over 11.4 µM; in assay [2], 0.316 µM (active); in assay [4] it was over 46 µM; in [5] it was over 46 µM; in assay [8], 3.98 µM (active). For the same molecule, the activity change, negative = inhibition in assay [16] was -7.71%; in [17], -16.7%. For the same molecule, the activity, negative = inhibition in [3] is -29.9%. Also, the Potency entry in assay [6], in [9], in [12] and in assay [18] was “inactive” each time. For the same molecule, the outcome in assay [15] was inactive.

For `Cc1nc2cnc(N(C)C)nc2n(-c2ccccc2)c1=O`, the Potency in assay [1] is over 11.4 µM; in assay [2], 2 µM (active); in assay [4], over 46 µM; in assay [5], over 46 µM. Besides, the figures for the activity change, negative = inhibition in assay [16] and in [17] were -7.75% and 9.3%, respectively. The activity, negative = inhibition in [3] is -16.5%. In addition, the Potency entry in [6], in assay [7], in assay [12], in assay [18] and in assay [14] was “inactive” in each case. The result in assay [15] was inactive.

For the molecule `N#CCCn1c(=O)c(-c2cc(F)cc(F)c2)nc2cnc(N3CCOCC3)nc21`, the Potency in assay [1] is over 11.4 µM; in assay [2], 3.16 µM (active); in [4], over 9.22 µM; in assay [5], over 46 µM. Besides, the activity change, negative = inhibition in assay [16] is 2.2%; in [17] it was 20.1%. In addition, the activity, negative = inhibition in [3] was 12.6%. The Potency result in assay [6], in assay [7], in assay [9], in [12], in assay [18] and in assay [14] was “inactive” each time. In addition, the result in assay [15] was inactive.
